Test results: PubChem BioAssay AID2061318 (National Center for Advancing Translational Sciences (NCATS), 2025)
Inconclusive results are not listed. Activity calls are given as the source filed them. Calls follow the shape of the dose curve; as a rule, active = well fitted inhibition curve with a large enough effect; inconclusive = small, poorly fitted or top-dose-only effect; inactive = flat fitted curve, though single readings scatter.

assay: Identification of antibody-drug conjugate (ADC) payloads which are substrates of ATP-binding cassette drug efflux transporters: ABCB1-HEK293-MDR-19 cell line; conditions: HEK293 ABCB1 (MDR-19) viability, CellTiter-Glo, 48 h
Text: Antibody-drug conjugates (ADCs) feature an antibody recognizing a specific protein joined to a potent toxic payload. Numerous antibody-drug conjugates have received FDA approval; however, clinical resistance arises. Resistance mechanisms include decreased expression or mutation of the antibody target, impaired payload release, or increased expression of ATP-binding cassette (ABC) efflux transporters associated with multidrug resistance. We therefore sought to characterize the interaction of ABC multidrug transporters with ADC payloads. We performed a high-throughput screen with 27 common ADC payloads using cells lines expressing ABC transporters P-glycoprotein (P-gp, encoded by ABCB1) or ABCG2 (encoded by ABCG2). Confirmatory assays were also performed using cells transfected to express P-gp, ABCG2, or MRP1 (encoded by ABCC1). Several commonly used ADC payloads were substrates of P-gp, including calicheamicin gamma1, monomethyl auristatin E, DM1, and DM4. All the pyrrolobenzodiazepines tested - SJG136, SGD-1882, SG2057, and SG3199 - were substrates of P-gp, ABCG2, and MRP1. […] These findings highlight the risk of transporter-mediated resistance with certain ADC payloads and underscore the importance of selecting payloads that evade ABC transporter recognition in future ADC development.
HEK-293 cells were transfected with empty vector (pcDNA) or vector containing the human ABCB1 (MDR-19), ABCG2 (R-5), or ABCC1 gene (MRP1) and were maintained in EMEM with 2 mg/mL G418 added to maintain transporter expression. The HeLa derivative KB-3-1 and the P-gp overexpressing KB-8-5-11 subline were maintained in DMEM; KB-8-5-11 additionally received 100 ng/mL colchicine. H460 parental cells were obtained from the Division of Cancer Treatment and Diagnosis Tumor Repository, National Cancer Institute at Frederick, MD and were cultured in RPMI. The ABCG2 expressing subline H460 MX20 was generated by selecting H460 cells in 20 nM mitoxantrone. Media in all cases was supplemented with 10% FBS and 1% penicillin-streptomycin. We explored 27 common ADC payloads, in two orthogonal, paired cell line sets-a drug selected and transfected set for each transporter--to identify substrates of the ABC transporters P-gp and ABCG2. Compounds were sourced from Levena Biopharma (San Diego, CA), Selleck Chem (Houston, TX), ChemieTek (Indianapolis, IN), or Microsource Discovery Systems (Gaylordsville, CT). Screening was performed as previously described. Briefly, cells were plated at a density of 500 cells/well in 1536 well plates with compounds added using a 1536-head pin tool (Kalypsys, San Diego CA). Cells were incubated with cytotoxic drugs and processed with CellTiter Glo reagent (Promega, Madison, WI) to determine viability after 48 hours. P-gp substrates were identified by comparing compound activity between paired sets of low-expressing (sensitive) and over-expressing (resistant) cell lines.

Structure (SMILES)	Potency
COC(=O)c1cc2c3c(cc(O)c2[nH]1)N(C(=O)c1cc2cc(OC)c(OC)c(OC)c2[nH]1)CC3CCl (centres undefined)	0.5 nM (active)
CC(C)(C)OC(=O)Nc1ccc2[nH]c(C(=O)N3C[C@@H](CCl)c4c3cc(O)c3ccccc43)cc2c1	9.4 nM (active)
COc1cccc2c1C(=O)c1c(O)c3c(c(O)c1C2=O)C[C@@](O)(C(=O)CO)C[C@@H]3O[C@H]1C[C@H](N)[C@H](O)[C@H](C)O1	748 nM (active)
CCN(C(C)=O)[C@H]1CO[C@@H](O[C@H]2[C@H](O[C@H]3C#C/C=C\C#C[C@]4(O)CC(=O)C(NC(=O)OC)=C3/C4=C\CSSSC)O[C@H](C)[C@@H](NO[C@H]3C[C@H](O)[C@H](SC(=O)c4c(C)c(I)c(O[C@@H]5O[C@@H](C)[C@H](O)[C@@H](OC)[C@H]5O)c(OC)c4OC)[C@@H](C)O3)[C@@H]2O)C[C@@H]1OC	748 nM (active)
CCN[C@H]1CO[C@@H](O[C@H]2[C@H](O[C@H]3C#C/C=C\C#C[C@]4(O)CC(=O)C(NC(=O)OC)=C3/C4=C\CSSSC)O[C@H](C)[C@@H](NO[C@H]3C[C@H](O)[C@H](SC(=O)c4c(C)c(I)c(O[C@@H]5O[C@@H](C)[C@H](O)[C@@H](OC)[C@H]5O)c(OC)c4OC)[C@@H](C)O3)[C@@H]2O)C[C@@H]1OC	14.9 nM (active)
CCc1c2c(nc3ccc(O)cc13)-c1cc3c(c(=O)n1C2)COC(=O)[C@]3(O)CC	11.8 nM (active)
CN(C)CCOc1ccc2[nH]c(C(=O)N3C[C@@H](CCl)c4c3cc(O)c3ccccc43)cc2c1	0.4 nM (active)
COc1cccc2c1C(=O)c1c(O)c3c(c(O)c1C2=O)C[C@@](O)(C(=O)CO)C[C@@H]3O[C@H]1C[C@H]2[C@H](O[C@@H]3[C@@H](OC)OCCN32)[C@H](C)O1	0.0941 nM (active)
COc1cc2cc(c1Cl)N(C)C(=O)C[C@H](O)[C@]1(C)O[C@H]1[C@H](C)C1C[C@@](O)(NC(=O)O1)[C@H](OC)/C=C/C=C(\C)C2	2980 nM (active)
